# Test results: PubChem BioAssay
# The source made the active and inactive calls.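 Rule for the calls, unless noted: active = fluorescence slope higher than the sample average by over 3 SD (cut at about -0.22 in these data, passing the limit was not always enough); inactive = the rest.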
# Experiments:
# [1] = inhibitors of TNFa-induced NFkB p65 translocation, primary screen, imaging, HUVEC, MLSMR starter and 10KST1 sets (AID 438;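 active = inhibition above 20% together with a positive visual image hit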;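 note: compound added about 3h40 before a 20 min TNFalpha stimulation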;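 for inhibition: signal is the nuclear over cytoplasmic p65 intensity ratio per well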); conditions: HUVEC TNFa-induced p65 nuclear translocation; cell count: measured here: nuclei count (cytotoxicity indicator), at 2.08 µM unless noted; inhibition: at 2 µM, stronger effect = higher value unless noted
# [2] = inhibitors of mutant huntingtin aggregation, primary screen, imaging, exon1htt(103Q)mCFP cells, high-content imaging (AID 483;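 active = visual image review flags a hit and inhibition of aggregation exceeds 20%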;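 note: compound exposure lasted 3 days before fixation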;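 for nuclei count: percent of the per-plate median nuclei count of sample wells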); conditions: exon1htt(103Q)mCFP cell line, aggregate imaging, at 2 µM; inhibition of aggregation: stronger effect = higher value; nuclei count: measured here: cell count, toxicity
# [3] = inhibitors of E-selectin induction by TNFa, primary screen, imaging, HUVEC, immunofluorescence, MLSMR starter and 10KST1 sets (AID 487;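 active = visually confirmed hit in the image check and inhibition above 20%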;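 for inhibition: signal is fraction of cell area covered by stained E-selectin grains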;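 for nuclei count: 100% = median nuclei count of all wells on the same plate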); conditions: HUVEC TNFalpha-induced E-selectin immunofluorescence imaging, at 2 µM; inhibition: stronger effect = higher value; nuclei count: measured here: cell number, toxicity
# [4] = target: Voltage-gated potassium channel subunit beta-2 (Rattus norvegicus) (UniProt P62483); assay: KvBeta enzyme negative modulators, primary screen, biochemical, NADPH fluorescence (AID 622); conditions: recombinant KvBeta, 4-cyanobenzaldehyde reduction, at 10 µM, stronger effect = higher value;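 note: slope of raw intensity against log time taken from 70 to 1610 s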
# [5] = target: Voltage-gated potassium channel subunit beta-2 (Rattus norvegicus) (UniProt P62483); assay: KvBeta positive modulators, primary screen, biochemical, NADPH fluorescence (AID 623;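 active = NADPH fluorescence slope more negative than the mean of all samples by about 3 SD, 99.7% confidence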;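 note: fluorescence intensity change per second fitted from 20 to 320 s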); conditions: Recombinant KvBeta, NADPH fluorescence decrease slope, 10 min; at 10 µM; stronger effect = lower value
# [6] = target: Muscarinic acetylcholine receptor M4 (Homo sapiens) (UniProt P08173); assay: compounds altering M4/GIRK thallium flux, either direction, primary screen, M4 allosteric agonist project, cell-based, HEK293 M4/GIRK, BTC-AM (AID 625;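 active = fluorescence slope after compound addition differing from the mean of all tested samples at 99.7% confidence, mostly higher but some lower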;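 note: thallium influx through GIRK channels coupled to M4 in HEK293 cells with BTC-AM dye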); conditions: at 10 µM, actives lie on both sides
# [7] = inhibitors of Sendai virus-induced IRF3 signaling, primary screen, TLR/RLR signaling modifier project, cell-based, Sendai virus stimulus, luciferase, 10K MLSCN set (AID 602276;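 active = inhibition at or above 50% at 10 µM; inactive = inhibition below 50%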;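 note: firefly luciferase from ISG56 promoter only with Renilla not read in this screen; 0% = Sendai virus plus DMSO and 100% = medium plus DMSO without virus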); conditions: HEK293 RL24 IRF3 luciferase reporter, at 10 µM, stronger effect = higher value
# [8] = inhibitors of poly I:C-induced TLR3 signaling, primary screen, cell-based, poly I:C stimulus, luciferase, 10K MLSCN set (AID 602277;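 active = inhibition of the reporter signal at or above 50%; inactive = inhibition below 50%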); conditions: HEK293-TLR3 RL24 IRF3 luciferase reporter, at 10 µM, stronger effect = higher value
# [9] = target: Alpha-2C adrenergic receptor (Homo sapiens) (UniProt P18825); assay: modulators of alpha2C/GIRK thallium flux, primary screen, cell-based, HEK293 alpha2C/GIRK1/2 (AID 624;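 active = fluorescence slope after compound addition differing from the mean of all screened samples at 99.7% confidence, in either direction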;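 note: slope of fluorescence ratio to pre-addition baseline per second over 15 to 24 s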); conditions: thallium flux BTC fluorescence, at 10 µM, actives lie on both sides
# [10] = inhibitors of larval lipid processing in zebrafish, primary screen, whole organism, PED6 fluorescence, gall bladder and intestine (AID 686;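 active = a full or partial loss of lipid-probe fluorescence in the fish gall bladder, intestine or both, judged by eye; inactive = no fluorescence loss, or compound toxic to the fish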;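 note: larvae 5 to 7 days old with five fish per well; signal comes from phospholipase A2 cleavage of quenched PED6 carried via bile; overnight exposure to compound and PED6 before scoring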); conditions: Zebrafish larvae PED6 lipid processing, fluorescence scoring
# Sequence of Alpha-2C adrenergic receptor (Homo sapiens) (P18825 whole entry, looked up): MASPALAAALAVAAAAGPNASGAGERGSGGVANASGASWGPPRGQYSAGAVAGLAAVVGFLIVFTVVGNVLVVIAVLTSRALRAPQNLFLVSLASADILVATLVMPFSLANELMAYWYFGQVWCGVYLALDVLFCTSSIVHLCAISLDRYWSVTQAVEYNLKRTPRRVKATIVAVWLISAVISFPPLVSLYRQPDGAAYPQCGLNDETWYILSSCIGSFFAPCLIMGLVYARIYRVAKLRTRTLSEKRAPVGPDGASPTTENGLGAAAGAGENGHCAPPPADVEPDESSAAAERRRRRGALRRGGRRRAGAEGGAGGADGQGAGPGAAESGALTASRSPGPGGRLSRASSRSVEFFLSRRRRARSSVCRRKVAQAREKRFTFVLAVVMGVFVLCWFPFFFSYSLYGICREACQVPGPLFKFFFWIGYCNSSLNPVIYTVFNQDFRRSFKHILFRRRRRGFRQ
# Sequence of Voltage-gated potassium channel subunit beta-2 (Rattus norvegicus) (P62483 whole entry, looked up): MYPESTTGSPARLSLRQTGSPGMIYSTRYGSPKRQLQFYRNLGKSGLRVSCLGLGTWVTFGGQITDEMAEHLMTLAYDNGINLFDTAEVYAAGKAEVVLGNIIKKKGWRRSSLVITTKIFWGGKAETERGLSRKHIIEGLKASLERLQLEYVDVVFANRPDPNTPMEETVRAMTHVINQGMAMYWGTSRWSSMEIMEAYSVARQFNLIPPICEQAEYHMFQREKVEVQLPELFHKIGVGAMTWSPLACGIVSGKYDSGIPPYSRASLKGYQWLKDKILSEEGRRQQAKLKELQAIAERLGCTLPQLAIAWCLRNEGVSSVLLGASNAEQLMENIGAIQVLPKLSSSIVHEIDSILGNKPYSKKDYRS
# Sequence of Muscarinic acetylcholine receptor M4 (Homo sapiens) (P08173 whole entry, looked up): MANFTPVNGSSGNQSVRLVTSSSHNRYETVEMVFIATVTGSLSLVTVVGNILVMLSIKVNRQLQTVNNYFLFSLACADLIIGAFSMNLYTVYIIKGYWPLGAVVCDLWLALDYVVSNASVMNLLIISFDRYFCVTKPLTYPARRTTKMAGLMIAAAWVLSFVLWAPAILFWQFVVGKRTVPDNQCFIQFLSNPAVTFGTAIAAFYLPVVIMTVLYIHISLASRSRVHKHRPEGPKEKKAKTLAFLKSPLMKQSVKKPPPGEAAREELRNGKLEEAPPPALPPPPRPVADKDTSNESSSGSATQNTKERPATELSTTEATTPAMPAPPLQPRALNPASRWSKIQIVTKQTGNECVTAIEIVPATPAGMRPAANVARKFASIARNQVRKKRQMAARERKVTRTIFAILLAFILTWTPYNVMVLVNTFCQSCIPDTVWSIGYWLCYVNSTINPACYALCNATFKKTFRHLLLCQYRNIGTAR
Structure (SMILES),cell count [1],inhibition [1],inhibition of aggregation [2],nuclei count [2] [%],inhibition [3],nuclei count [3] [%],fluorescence slope [4],NADPH fluorescence slope [5],fluorescence slope [6],inhibition [7],inhibition [8],slope [9],outcome [10]
O=c1[nH]c(=O)n(Cc2ccccc2)c(O)c1C=NCCCO,414,-6.5% (inactive),24.4% (inactive),90.8,-59% (inactive),128,-0.52 (inactive),-3e-05 (inactive),0.00467 (inactive),16.7% (inactive),16.9% (inactive),,
CSc1ccc(C(=O)C(C)(C)N2CCOCC2)cc1,401,-5.2% (inactive),-13.1% (inactive),102,-65.3% (inactive),105,-0.577 (inactive),-4.3e-05 (inactive),0.00392 (inactive),14.9% (inactive),2.25% (inactive),,
CSc1ccc(CNC2CN3CCC2CC3)cc1 (configuration not stated),350,0.2% (inactive),-0.6% (inactive),103,32.3% (inactive),102,-0.421 (inactive),-9.5e-05 (inactive),0.00514 (inactive),12.2% (inactive),24.5% (inactive),,
COc1cc(C2NCc3ccccc3-n3cccc32)ccc1O (configuration not stated),660,-19.1% (inactive),12.9% (inactive),123,-128% (inactive),110,-0.487 (inactive),-3.3e-05 (inactive),0.00515 (inactive),-1.03% (inactive),-2.21% (inactive),,
C=CCN1C(=O)C2(C(C(=O)OCC)=C(N)Oc3c2c(=O)oc2ccccc32)c2ccccc21 (configuration not stated),679,-7.1% (inactive),10.1% (inactive),93.2,-41% (inactive),91.1,-0.467 (inactive),-0.000107 (inactive),,13.6% (inactive),21.3% (inactive),0.00519 (inactive),inactive
COC(=NC1CCCC1)C(O)c1c[nH]c2ccccc12 (configuration not stated),602,9.7% (inactive),14% (inactive),88.5,-22.4% (inactive),79.7,-0.536 (inactive),-2.7e-05 (inactive),,5.75% (inactive),32.2% (inactive),0.00519 (inactive),
CCCCn1c(O)c(C=NC2CCCCC2N)c(=O)[nH]c1=O (configuration not stated),747,-6% (inactive),4.3% (inactive),113,-67.3% (inactive),119,-0.61 (inactive),-4e-05 (inactive),,8.89% (inactive),26.1% (inactive),0.00682 (inactive),
C=CCOC(=O)COc1cc(C)cc2oc(=O)c3c(c12)CCC3,609,6% (inactive),20.1% (inactive),85.8,75.7% (active),49.1,-0.254 (inactive),-4.4e-05 (inactive),,-1.05% (inactive),99.1% (active),0.00532 (inactive),inactive
OC(CNC1CCCCC1)c1ccccc1 (configuration not stated),317,-2.5% (inactive),17.9% (inactive),107,-91.2% (inactive),105,-0.399 (inactive),-4.1e-05 (inactive),,10.6% (inactive),22.6% (inactive),0.00434 (inactive),inactive
CC#CP(=O)(OCC)C(O)(c1ccccc1)C(F)(F)F (configuration not stated),621,12.5% (inactive),4.9% (inactive),90.8,-29.4% (inactive),110,-0.621 (inactive),5.6e-07 (inactive),,15% (inactive),23.4% (inactive),0.0037 (inactive),
CCOC(=O)C1CCCCC12C(C#N)=C(N)Oc1n[nH]c(C)c12 (configuration not stated),733,-5.8% (inactive),-12% (inactive),104,-6.6% (inactive),110,-0.637 (inactive),1.2e-05 (inactive),0.00575 (inactive),17.2% (inactive),21.9% (inactive),,
O=C(c1ccc2nc3ccc(Cl)cc3c(=O)n2c1)N1CCC2(CC1)OCCO2,758,-20.4% (inactive),8% (inactive),110,-56.7% (inactive),125,-0.0098 (inactive),1.1e-05 (inactive),0.00414 (inactive),-8.72% (inactive),-12% (inactive),,
COc1cc(/C=N/n2cnnc2)ccc1OC(=O)N(C)C,615,-19.9% (inactive),-14.7% (inactive),114,-3.5% (inactive),98.1,-0.436 (inactive),3.1e-05 (inactive),0.0081 (inactive),13% (inactive),20.9% (inactive),,
O=C1CC(N2CCC(n3c(=O)[nH]c4ccccc43)CC2)C(=O)N1c1ccc(F)cc1 (configuration not stated),366,3.6% (inactive),6.3% (inactive),90.7,-52.5% (inactive),93.7,-0.315 (inactive),1.5e-05 (inactive),,6.41% (inactive),18.8% (inactive),0.0029 (inactive),
COc1ccc(CCn2c(O)c(C=NCc3cccnc3)c(=O)[nH]c2=O)cc1OC,716,-1.7% (inactive),-17.3% (inactive),111,72.3% (active),90.2,-0.629 (inactive),1.1e-05 (inactive),,19.4% (inactive),18.7% (inactive),0.00366 (inactive),
CCOc1c(P(=S)(N(C)C)N(C)C)c(C)nn1-c1ccccc1,305,-5.2% (inactive),4.6% (inactive),108,-3.3% (inactive),112,-0.345 (inactive),8e-06 (inactive),,13.8% (inactive),16.7% (inactive),0.0033 (inactive),
COc1ccc(OC)c(C2=NOC(C(=O)N3CCC4(CC3)OCCO4)C2)c1 (configuration not stated),789,-17.7% (inactive),4% (inactive),84.6,-52.4% (inactive),77.7,-0.234 (inactive),-6.7e-06 (inactive),0.00835 (inactive),10.6% (inactive),17% (inactive),,
Cc1cc(NC(=O)COC(=O)c2c(C)nn(Cc3ccccc3)c2Cl)no1,346,7.3% (inactive),-4.8% (inactive),90.6,-68.8% (inactive),109,-0.377 (inactive),-0.000127 (inactive),0.00868 (inactive),3.25% (inactive),12.9% (inactive),,
O=C(Cn1cc(C(=O)c2ccccc2)c2ccccc21)NCc1ccco1,229,-1.4% (inactive),3.1% (inactive),89.8,-0.3% (inactive),103,-0.567 (inactive),-1.5e-05 (inactive),0.00474 (inactive),-5.96% (inactive),-16.8% (inactive),,
COc1ccc(CC2C(=O)NC(=O)NC2=O)c(OC)c1,757,1.7% (inactive),-24.3% (inactive),105,-3.4% (inactive),105,-0.406 (inactive),5.3e-05 (inactive),,-6.04% (inactive),-0.414% (inactive),0.00731 (inactive),
CC(C)=CCSc1nnc([C@@H](N)Cc2c[nH]c3ccccc23)o1,593,0.9% (inactive),14.2% (inactive),101,2.3% (inactive),92.2,-0.561 (inactive),2.9e-05 (inactive),0.00453 (inactive),5.87% (inactive),2.18% (inactive),,
COC(=O)c1c(C)n(Cc2ccc3c(c2)OCO3)c2ccc(O)cc12,598,2.2% (inactive),-6.7% (inactive),109,30.8% (inactive),90.3,-0.528 (inactive),-1.6e-05 (inactive),0.0049 (inactive),-0.687% (inactive),-6.04% (inactive),,
O=C(c1ccc(CS(=O)(=O)c2ccccc2)o1)N1CCC2(CC1)OCCO2,379,8% (inactive),-2% (inactive),97,-80.2% (inactive),107,-0.523 (inactive),-0.000178 (inactive),0.00484 (inactive),-15.4% (inactive),-9.63% (inactive),,
O=C(C1CCCN(c2nnc(-n3cccc3)s2)C1)N1CCC2(CC1)OCCO2 (configuration not stated),597,-2.2% (inactive),1.5% (inactive),115,8.1% (inactive),92.8,-0.388 (inactive),-4.5e-05 (inactive),,-2.39% (inactive),-5.8% (inactive),0.00502 (inactive),inactive
Cc1nc2ccccc2c(=O)n1-c1ccc(F)cc1,321,-5% (inactive),7.1% (inactive),111,-36.4% (inactive),111,-0.456 (inactive),4.9e-06 (inactive),,7.2% (inactive),36.9% (inactive),0.00327 (inactive),
COc1ccccc1CN1CCN(C(=O)Cc2ccccc2)CC1,466,5.9% (inactive),2.7% (inactive),101,18.9% (inactive),112,-0.326 (inactive),3.1e-06 (inactive),,-1.53% (inactive),3.43% (inactive),0.00694 (inactive),inactive
O=C(C(Cc1ccccc1)NS(=O)(=O)c1ccc(F)cc1)N1CCC2(CC1)OCCO2 (configuration not stated),381,-11.2% (inactive),-7% (inactive),99.8,-43.8% (inactive),122,-0.437 (inactive),8.6e-06 (inactive),,11.2% (inactive),37.1% (inactive),0.00508 (inactive),
